In PubChem BioAssay (NCI):
This is part of a sample that, as a whole, favours compounds with a hit. Of some 83,000 tested, about 20% had one in any assay.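 Results are percent growth after 48 hours of single-concentration exposure. 100 means growth as in untreated cells, lower positive values show inhibition; negative values down to -100 show cell death.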 Calls of active or inactive are those of the source.

Each compound was assayed on HCT-15 colon (assay: NCI-60 one-dose screen, 48 h (100 = growth as untreated, 0 = no growth, -100 = all killed)). Details: 10 µM.
Experimental: Growth inhibition of the HCT-15 human tumor cell line is measured as a screen for anti-cancer activity. Cells are grown in 96 well plates and exposed to the test compound for 48 hours. Compounds are tested at a single concentration, which is 10^-5 M for most compounds. The reported endpoint is percent growth (GI% or GIPRCNT), where numbers from 0 - 100% represent growth inhibition, and numbers from -100% - 0 represent cell death. For example, a value of 40 represents 60% growth inhibition. A value of 0 means no net growth occurred over the course of the experiment. A value of -40 indicates 40% of cells at the beginning of the experiment died by the end of the experiment. A value of -100 means all cells are dead at the end of the experiment.
NCI-60 Human Tumor Cell Lines Screen was performed using the standard one-dose NCI protocol, which is described in more detail at https://dtp.cancer.gov/discovery_development/nci-60/default.htm.
Compounds with GIPRCNT values below 10 were considered active. Activity score was based on GIPRCNT using the following formula: […]
Score is 0 for GIPRCNT values of 100 or above, 50 for GIPRCNT values of 0, and 100 for GIPRCNT values of -100.

SMILES	growth
CCc1nn(Cc2ccccc2)c2nc(C)c(CCc3ccccc3)c(Cl)c12	98.5% (inactive)
CC1CCC2C(C)(C)C3CC12CC1OC13C (stereo not given)	97.7% (inactive)
NC(=O)N/N=C\c1ccco1	107% (inactive)
NC(=S)N/N=C/c1ccc(N)cc1	102% (inactive)
Cc1c(C(=O)O)c(=O)n(-c2ccccc2)n1C	107% (inactive)
COc1cc(C2c3cc4c(cc3C3OC(=O)C2C3CO)OCO4)cc(OC)c1OC (stereo not given)	3.35% (active)
CCOC(=O)C/C(C)=N\O	103% (inactive)
CCOC(=O)c1cc(/C=C/c2ccc(Cl)cc2Cl)on1	-66.1% (active)
COc1ccc(C(C)C=O)cc1 (stereo not given)	93.8% (inactive)
CN(C)/N=C/c1ccccc1O	100% (inactive)
COc1cc(CCN=Cc2ccccc2O)c([N+](=O)[O-])cc1OC	92.3% (inactive)
CC(=O)OC1CC2C(C)(C)OC3CC(=O)OCC32C2CCC3(C)C(=CCC3c3ccoc3)C12C (stereo not given)	108% (inactive)
O=C(CC(=O)c1ccccc1O)c1ccccc1	74.4% (inactive)
O=C1c2ccccc2C(=O)N1OCc1ccccc1	109% (inactive)
O=[N+]([O-])c1cccc2nsnc12	103% (inactive)
CCCNc1ccc(C2=NCCCN2)cc1	97.8% (inactive)
CCOC(=O)c1[nH]c(C)c(C(C)=O)c1C	103% (inactive)
CC[N+](C)(CC)CCO	97.8% (inactive)
CC1(c2ccccc2)NC(=O)NC1=O (stereo not given)	110% (inactive)
COc1cc(C(N)=O)cc(OC)c1OC	101% (inactive)

SMILES	growth
O=C(O)CCCC(=O)O	101% (inactive)
N#CCCN(CCCN1CCOCC1)CN1C(=O)c2ccccc2C1=O	104% (inactive)
O=c1cc(-c2ccccc2)[nH]c2c1CCCC2	25% (inactive)
CCCCNC1(C#N)CCN(Cc2ccccc2)CC1	108% (inactive)
CCCNC(=O)c1ccc(S(N)(=O)=O)cc1	110% (inactive)
O=C(CS)Nc1ccc2ccccc2c1	75.9% (inactive)
C=CCNc1ccccc1	106% (inactive)
Cc1nc2ccccc2c2nnc(SCC(=O)N(Cc3ccccc3)c3ccccc3)n12	90.4% (inactive)
Oc1ccc(Cc2ccccc2)c2cccnc12	29.2% (inactive)
CCOC(=O)CCCS(C)(=O)=O	104% (inactive)
CCC(C)(O)c1ccc(C)cc1 (stereo not given)	107% (inactive)
CCCCCCCCOC(=O)c1ccccn1	97.3% (inactive)
c1ncc2[nH]cnc2n1	87.2% (inactive)
CC1=C(/C=C/C(C)=C/C=C/C(C)=C/CO)C(C)(C)CCC1	112% (inactive)
O=C(O)[C@@H]1[C@H]2C[C@H]3c4[nH]c5ccccc5c4CCN3C[C@@H]2CC[C@@H]1O	106% (inactive)
S=C1CCCCCN1	100% (inactive)
COc1ccc(/C=C/c2cccc[n+]2C)cc1	99.1% (inactive)
Cc1cc(OCCO)cc(C)c1Cl	97.6% (inactive)
Cc1cc(/C=C/c2ccc3cc(N(C)C)ccc3[n+]2C)c(C)n1-c1ccccc1	-29.5% (active)
Cc1cccc([N+](=O)[O-])c1Cl	99.6% (inactive)
